# “And” between values parts separate entries of the source, which are not always exact repeats. Identical values can stand only once. Like-named read-outs stand apart in the source and are kept apart here.
# Assays:
# SGK = conditions: concentration: 1 μM, replicates: in singlicate, n = 1
# SIK2 = conditions: concentration: 1 μM, replicates: in singlicate, n = 1
# SIK = conditions: concentration: 1 μM, replicates: in singlicate, n = 1
# SLK = conditions: concentration: 1 μM, replicates: in singlicate; n = 1
# SNARK = test system: T1, SNARK; conditions: concentration: 1 μM, replicates: in singlicate, n = 1
# T1 construct: gene NUAK2
# SNRK = conditions: concentration: 1 μM, replicates: in singlicate, n = 1
# SRC = conditions: concentration: 1 μM, replicates: in singlicate; n = 1
# SRMS = conditions: concentration: 1 μM, replicates: in singlicate, n = 1
# SRPK1 = conditions: concentration: 1 μM, replicates: in singlicate, n = 1
# SRPK2 = conditions: concentration: 1 μM, replicates: in singlicate, n = 1
# SRPK3 = conditions: concentration: 1 μM, replicates: in singlicate; n = 1
# STK16 = conditions: concentration: 1 μM, replicates: in singlicate, n = 1
# STK33 = conditions: concentration: 1 μM, replicates: in singlicate; n = 1
# STK35 = conditions: concentration: 1 μM, replicates: in singlicate, n = 1
# STK36 = conditions: concentration: 1 μM, replicates: in singlicate, n = 1
# STK39 = conditions: concentration: 1 μM, replicates: in singlicate, n = 1
# SYK = conditions: concentration: 1 μM, replicates: in singlicate, n = 1
# SgK110 = conditions: concentration: 1 μM, replicates: in singlicate; n = 1
# TAK1 = test system: T2, TAK1; conditions: concentration: 1 μM, replicates: in singlicate, n = 1
# T2 construct: gene MAP3K7
# TAOK1 = conditions: concentration: 1 μM, replicates: in singlicate, n = 1
# 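Note: KINOMEscan kinase panel screen.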
compound,measurement,setting,value
Fc1ccc(-c2nn3c(OCC(F)(F)F)cccc3c2-c2ccncc2)cc1 [GW514784],%Inh,SGK,15%
same,%Inh,SIK2,0%
same,%Inh,SIK,0%
same,%Inh,SLK,0%
same,%Inh,SNARK,0%
same,%Inh,SNRK,0%
same,%Inh,SRC,0%
same,%Inh,SRMS,0%
same,%Inh,SRPK1,29%
same,%Inh,SRPK2,0%
same,%Inh,SRPK3,0%
same,%Inh,STK16,3%
same,%Inh,STK33,0%
same,%Inh,STK35,0%
same,%Inh,STK36,0%
same,%Inh,STK39,3%
same,%Inh,SYK,1%
same,%Inh,SgK110,0%
same,%Inh,TAK1,6%
same,%Inh,TAOK1,0%
c1ccc(-c2n[nH]cc2-c2ccnc3ccccc23)nc1 [GW271431],%Inh,SGK,0%
same,%Inh,SIK2,9%
same,%Inh,SIK,8%
same,%Inh,SLK,16%
same,%Inh,SNARK,0%
same,%Inh,SNRK,0%
same,%Inh,SRC,7%
same,%Inh,SRMS,0%
same,%Inh,SRPK1,25%
same,%Inh,SRPK2,0%
same,%Inh,SRPK3,0%
same,%Inh,STK16,18%
same,%Inh,STK33,8%
same,%Inh,STK35,19%
same,%Inh,STK36,0%
same,%Inh,STK39,0%
same,%Inh,SYK,44%
same,%Inh,SgK110,0%
same,%Inh,TAK1,50%
same,%Inh,TAOK1,0%
O=C(Nc1cccc(-c2nn3ncccc3c2-c2ccnc(Nc3cccc(C(F)(F)F)c3)n2)c1)c1c(F)cccc1F [GSK299495],%Inh,SGK,1%
same,%Inh,SIK2,0%
same,%Inh,SIK,0%
same,%Inh,SLK,81%
same,%Inh,SNARK,0%
same,%Inh,SNRK,0%
same,%Inh,SRC,56%
same,%Inh,SRMS,21%
same,%Inh,SRPK1,0%
same,%Inh,SRPK2,16%
same,%Inh,SRPK3,0%
same,%Inh,STK16,3%
same,%Inh,STK33,0%
same,%Inh,STK35,54%
same,%Inh,STK36,99%
same,%Inh,STK39,15%
same,%Inh,SYK,68%
same,%Inh,SgK110,0%
same,%Inh,TAK1,0%
same,%Inh,TAOK1,44%
NS(=O)(=O)CCc1cccc(Nc2nccc(-c3c(-c4cccc(NC(=O)c5c(F)cccc5F)c4)nn4ccccc34)n2)c1 [GSK336735],%Inh,SGK,0%
same,%Inh,SIK2,37%
same,%Inh,SIK,94.7%
same,%Inh,SLK,97.7%
same,%Inh,SNARK,86%
same,%Inh,SNRK,0%
same,%Inh,SRC,97.8%
same,%Inh,SRMS,98.8%
same,%Inh,SRPK1,62%
same,%Inh,SRPK2,0%
same,%Inh,SRPK3,55%
same,%Inh,STK16,28%
same,%Inh,STK33,0%
same,%Inh,STK35,90.7%
same,%Inh,STK36,99.9%
same,%Inh,STK39,1%
same,%Inh,SYK,74%
same,%Inh,SgK110,0%
same,%Inh,TAK1,27%
same,%Inh,TAOK1,73%
COc1ccc(Nc2nccc(N3CCC(NC(=O)Nc4cc(C)ccc4C)C3)n2)cc1 (stereo not drawn) [GSK1379741],%Inh,SGK,0%
same,%Inh,SIK2,0%
same,%Inh,SIK,0%
same,%Inh,SLK,0%
same,%Inh,SNARK,0%
same,%Inh,SNRK,0%
same,%Inh,SRC,0%
same,%Inh,SRMS,0%
same,%Inh,SRPK1,27%
same,%Inh,SRPK2,0%
same,%Inh,SRPK3,0%
same,%Inh,STK16,7%
same,%Inh,STK33,0%
same,%Inh,STK35,0%
same,%Inh,STK36,100%
same,%Inh,STK39,9%
same,%Inh,SYK,0%
same,%Inh,SgK110,0%
same,%Inh,TAK1,0%
same,%Inh,TAOK1,0%
CC(=O)Nc1ccc(COc2ccc(Nc3ccnc4cc(-c5ccccn5)ccc34)cc2)cc1.Cl [GW440148],%Inh,SGK,0%
same,%Inh,SIK2,0%
same,%Inh,SIK,4%
same,%Inh,SLK,0%
same,%Inh,SNARK,15%
same,%Inh,SNRK,0%
same,%Inh,SRC,29%
same,%Inh,SRMS,88%
same,%Inh,SRPK1,46%
same,%Inh,SRPK2,12%
same,%Inh,SRPK3,0%
same,%Inh,STK16,23%
same,%Inh,STK33,0%
same,%Inh,STK35,0%
same,%Inh,STK36,0%
same,%Inh,STK39,13%
same,%Inh,SYK,0%
same,%Inh,SgK110,0%
same,%Inh,TAK1,0%
same,%Inh,TAOK1,0%
Cn1cc(-c2ccc3c(c2)CCN3C(=O)Cc2ccccc2Cl)c2c(N)ncnc21 [GSK2608885],%Inh,SGK,0%
same,%Inh,SIK2,52%
same,%Inh,SIK,96.4%
same,%Inh,SLK,99.2%
same,%Inh,SNARK,89%
same,%Inh,SNRK,0%
same,%Inh,SRC,99.1%
same,%Inh,SRMS,98.4%
same,%Inh,SRPK1,56%
same,%Inh,SRPK2,0%
same,%Inh,SRPK3,0%
same,%Inh,STK16,34%
same,%Inh,STK33,18%
same,%Inh,STK35,95.9%
same,%Inh,STK36,100%
same,%Inh,STK39,1%
same,%Inh,SYK,51%
same,%Inh,SgK110,0%
same,%Inh,TAK1,5%
same,%Inh,TAOK1,50%
CSc1ccc(-c2cc3ncnc(SCC(=O)O)c3s2)cc1,%Inh,SGK,0%
same,%Inh,SIK2,0%
same,%Inh,SIK,25%
same,%Inh,SLK,0%
same,%Inh,SNARK,0%
same,%Inh,SNRK,0%
same,%Inh,SRC,0%
same,%Inh,SRMS,0%
same,%Inh,SRPK1,0%
same,%Inh,SRPK2,100%
same,%Inh,SRPK3,0%
same,%Inh,STK16,2%
same,%Inh,STK33,8%
same,%Inh,STK35,0%
same,%Inh,STK36,0%
same,%Inh,STK39,0%
same,%Inh,SYK,15%
same,%Inh,SgK110,0%
same,%Inh,TAK1,18%
same,%Inh,TAOK1,0%
CC(C)(CN)c1nc(-c2ccc(Cl)c(O)c2)c(-c2ccncc2)[nH]1.O=C(O)C(F)(F)F [SB-477794],%Inh,SGK; 1 µM,23% and 3%
same,%Inh,SIK2; 1 µM,78% and 71%
same,%Inh,SIK; 1 µM,21% and 33%
same,%Inh,SLK,99.3%
same,%Inh,SNARK; 1 µM,0% and 7%
same,%Inh,SNRK; 1 µM,11% and 0%
same,%Inh,SRC,99.9%
same,%Inh,SRMS; 1 µM,0% and 15%
same,%Inh,SRPK1; 1 µM,17% and 42%
same,%Inh,SRPK2; 1 µM,26% and 74%
same,%Inh,SRPK3,0%
same,%Inh,STK16; 1 µM,18% and 0%
same,%Inh,STK33,52%
same,%Inh,STK35; 1 µM,59% and 62%
same,%Inh,STK36; 1 µM,86% and 87%
same,%Inh,STK39; 1 µM,42% and 20%
same,%Inh,SYK; 1 µM,13% and 28%
same,%Inh,SgK110,0%
same,%Inh,TAK1; 1 µM,62% and 75%
same,%Inh,TAOK1; 1 µM,2% and 16%

# — article PMC5540273 (PLoS ONE, 2017)
